We go through nine compounds from PubChem BioAssay (NCI).

Among the test systems are RPMI-8226 leukemia; OVCAR-8 ovarian; OVCAR-5 ovarian; OVCAR-4 ovarian; SK-OV-3 ovarian; IGROV1 ovarian; OVCAR-3 ovarian; HS 578T breast; NCI/ADR-RES ovarian; T-47D breast; MDA-MB-435 melanoma; SW-620 colon; MCF7 breast; HCT-116 colon; HCC-2998 colon; KM12 colon.
Holding throughout (assay): NCI-60 one-dose screen, 48 h (100 = growth as untreated, 0 = no growth, -100 = all killed)
Conditions in all cases: 10 µM

Each structure is given as a SMILES string. About 83,000 compounds went through this panel and 20% of them were active in at least one assay; those are over-represented in the sample as a whole.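 Method: cells in 96-well plates; compound added at one concentration; 48 h incubation; percent growth measured; values under 10 scored active.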 Values without a mark were called inactive. Activity calls are given as the source filed them.

Turning to `O=C(Nc1cccc(-n2cc(-c3ccncc3)c(-c3ccc(O)c(Cl)c3)n2)c1)c1cc(C(F)(F)F)cc(C(F)(F)F)c1`, the growth in the assay on RPMI-8226 leukemia is 28.8%; in the assay on OVCAR-8 ovarian it was 42.9%; in the assay with OVCAR-5 ovarian, 75%; in the assay on OVCAR-4 ovarian it was 53.9%; with SK-OV-3 ovarian, 87.7%; in the assay on IGROV1 ovarian, 71.8%. Further, the growth was 35.7% in the assay with OVCAR-3 ovarian; 60.2% with HS 578T breast; 58.5% in the assay on NCI/ADR-RES ovarian; 25.6% in the assay with T-47D breast; 52% in the assay on MDA-MB-435 melanoma; 67.7% in the assay on SW-620 colon. Also, the growth was 27.3% with MCF7 breast, 44.1% in the assay on HCT-116 colon, 33.3% in the assay on HCC-2998 colon and 27.1% in the assay with KM12 colon.
Consider `COc1ccc2c(c1)sc1nc(-c3ccccc3)c(-c3ccsc3)n12`, for which the growth is 15.2% with RPMI-8226 leukemia; 30.8% with OVCAR-8 ovarian; 51.6% with OVCAR-5 ovarian; 62.8% with OVCAR-4 ovarian; 23.5% with SK-OV-3 ovarian; 31.1% in the assay on IGROV1 ovarian. In addition, the growth in the assay with OVCAR-3 ovarian was -51.6% (active); in the assay on HS 578T breast, 3.75% (active); in the assay on NCI/ADR-RES ovarian, 9.35% (active); with T-47D breast, 57%; with MDA-MB-435 melanoma it was -39.6% (active); in the assay on SW-620 colon it was 19.4%. In addition, the growth in the assay with MCF7 breast is 13.5%; in the assay with HCT-116 colon it was 30.8%; in the assay with HCC-2998 colon it was 11.6%; in the assay with KM12 colon it was 19.4%.
Take `CCCCC(CCCCCC(CCCC)NCc1ccc2c(c1)OCO2)NCc1ccc2c(c1)OCO2` (stereo not drawn): the growth with RPMI-8226 leukemia is -59.2% (active); with OVCAR-8 ovarian it was -83.2% (active); in the assay on OVCAR-5 ovarian, -100% (active); in the assay on OVCAR-4 ovarian, -98.9% (active); in the assay on SK-OV-3 ovarian, -100% (active); in the assay with IGROV1 ovarian, -100% (active). Further, the growth is -100% (active) in the assay with OVCAR-3 ovarian; -67.7% (active) in the assay on HS 578T breast; -99% (active) with NCI/ADR-RES ovarian; -76.6% (active) in the assay on T-47D breast; -82.4% (active) with MDA-MB-435 melanoma; -100% (active) with MCF7 breast. Also, the growth with HCT-116 colon, in the assay with HCC-2998 colon and in the assay on KM12 colon was -100% (active) throughout.
As to `O=C(Nc1ccncc1)C(=O)c1cn(S(=O)(=O)c2cc(Cl)cc(Cl)c2)c2ccccc12`, the growth is 57.1% with RPMI-8226 leukemia; 69.1% with OVCAR-8 ovarian; 89% in the assay on OVCAR-5 ovarian; 75.5% with OVCAR-4 ovarian; 97.2% in the assay with SK-OV-3 ovarian; 57.6% in the assay on IGROV1 ovarian. For the same compound, the growth in the assay with OVCAR-3 ovarian was 59.7%; with HS 578T breast, 69.6%; with NCI/ADR-RES ovarian it was 55.3%; in the assay on T-47D breast it was 56.8%; with MDA-MB-435 melanoma it was 8.83% (active); in the assay with SW-620 colon it was 64.9%. In addition, the growth in the assay on MCF7 breast was 43.9%; in the assay on HCT-116 colon, 51.4%; with HCC-2998 colon, 65.7%; in the assay on KM12 colon it was 55.3%.
Turning to `N#Cc1ncc(-c2cc(F)c(F)c(F)c2)c(NC2CCCCCC2)n1`, the growth is 81.1% with RPMI-8226 leukemia; 96.2% in the assay on OVCAR-8 ovarian; 104% with OVCAR-5 ovarian; 77.8% in the assay on OVCAR-4 ovarian; 88.3% with SK-OV-3 ovarian; 93.5% in the assay with IGROV1 ovarian. Further, the growth is 100% in the assay with OVCAR-3 ovarian; 73.3% with HS 578T breast; 95.3% in the assay with NCI/ADR-RES ovarian; 72.6% in the assay on T-47D breast; 95.5% in the assay with MDA-MB-435 melanoma; 92.8% in the assay on SW-620 colon. The growth in the assay with MCF7 breast was 79.1%; in the assay on HCT-116 colon, 84.4%; with HCC-2998 colon, 91.9%; with KM12 colon, 78.7%.
Regarding `O=C(O)c1ccc(P(=O)(O)O)c([N+](=O)[O-])c1`, the growth in the assay on RPMI-8226 leukemia was 102%; with OVCAR-8 ovarian, 98%; in the assay on OVCAR-5 ovarian it was 107%; in the assay on OVCAR-4 ovarian, 104%; with SK-OV-3 ovarian it was 107%; in the assay with IGROV1 ovarian, 119%. The growth with OVCAR-3 ovarian is 111%; with HS 578T breast, 104%; with NCI/ADR-RES ovarian it was 108%; in the assay on T-47D breast, 104%; in the assay with MDA-MB-435 melanoma, 96%; with SW-620 colon it was 98.2%. Moreover, the growth was 99.3% in the assay with MCF7 breast, 113% with HCT-116 colon, 111% in the assay with HCC-2998 colon and 105% with KM12 colon.
Regarding `Nc1ncnc2[nH]c(=O)[nH]c12`, the growth is 195% with RPMI-8226 leukemia; 93.3% with OVCAR-8 ovarian; 87.9% with OVCAR-5 ovarian; 96.7% in the assay with OVCAR-4 ovarian; 110% in the assay on SK-OV-3 ovarian; 113% with IGROV1 ovarian. Besides, the growth was 98.4% in the assay on OVCAR-3 ovarian; 144% in the assay with HS 578T breast; 107% in the assay with NCI/ADR-RES ovarian; 94.2% in the assay with T-47D breast; 96.4% in the assay with MDA-MB-435 melanoma; 110% with SW-620 colon. The growth is 100% with MCF7 breast, 91.3% in the assay on HCT-116 colon, 111% in the assay with HCC-2998 colon and 99.8% in the assay with KM12 colon.
`COc1cc(-c2cc(/C=C/C(=O)c3ccc(Cl)c(Cl)c3)[nH]n2)cc(OC)c1OC`: the growth in the assay on RPMI-8226 leukemia is -20.3% (active); in the assay on OVCAR-8 ovarian, 77.8%; in the assay with OVCAR-5 ovarian it was 81.9%; with OVCAR-4 ovarian it was 77.4%; in the assay on SK-OV-3 ovarian it was 97.3%; in the assay with IGROV1 ovarian, 108%. The growth in the assay on OVCAR-3 ovarian was 86.5%; in the assay on HS 578T breast, 90.1%; in the assay with NCI/ADR-RES ovarian it was 75.1%; in the assay on T-47D breast, 37%; in the assay on MDA-MB-435 melanoma, 43%; with SW-620 colon, 60.7%. In addition, the growth in the assay on MCF7 breast was 19.3%; in the assay with HCT-116 colon, 36%; in the assay on HCC-2998 colon, 107%; in the assay on KM12 colon, 26.2%.
On to `Cn1c([N+](=O)[O-])cnc1/C=C1\Oc2cc(Cl)ccc2C1=O`, for which the growth is 11.7% in the assay on RPMI-8226 leukemia; -13.3% (active) in the assay with OVCAR-8 ovarian; 29.1% in the assay on OVCAR-5 ovarian; 55% in the assay with OVCAR-4 ovarian; -7.2% (active) with SK-OV-3 ovarian; -22% (active) in the assay with IGROV1 ovarian. Besides, the growth is -33.3% (active) in the assay with OVCAR-3 ovarian; -2.19% (active) in the assay with HS 578T breast; -0.2% (active) in the assay with NCI/ADR-RES ovarian; 86.6% in the assay on T-47D breast; -78% (active) with MDA-MB-435 melanoma; -47.3% (active) in the assay on SW-620 colon. Further, the growth with MCF7 breast is 19%; in the assay on HCT-116 colon, 3.24% (active); in the assay on HCC-2998 colon it was 4.36% (active); with KM12 colon, 1.65% (active).
